The values that follow come from PubChem BioAssay (Tox21).

Values joined by “and” are separate entries in the source; they are usually repeats but may differ in a detail not shown here. Equal entries are not always repeated. Records with an inconclusive call do not appear. Active and inactive are the calls of the source. Unless noted, calls come from the whole dose curve.

A short description of assay [1]: Nuclear factor erythroid 2-related factor 2/antioxidant responsive element (Nrf2/ARE) small molecule agonists: qHTS cell viability counter screen in human keratinocytes (AID 1919968; active = well fitted cell-killing curve with a large enough effect in the repeat runs; note: nearly all actives have a fitted effect of over 55% in size; note: potency is the fitted concentration of half-maximal effect). Summed up:
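Parallel cytotoxicity read: KeratinoSens HaCaT cells, compound treatment 23 h, viability by CellTiter-Fluor fluorescence 1 h post-reagent.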

A short description of assay [2]: Nuclear factor erythroid 2-related factor 2/antioxidant responsive element (Nrf2/ARE) small molecule agonists: luciferase reporter gene qHTS assay in human keratinocytes (AID 1919969). Note: nearly all actives have a fitted effect of over 35% in size. For orientation: Reporter assays use an easily measured gene product as a stand-in for the process of interest.
For assay [3], the target named is Gonadotropin-releasing hormone receptor (Homo sapiens) (UniProt P30968). The assay can be described thus: Human gonadotropin-releasing hormone receptor (GnRHR) small molecule agonists, calcium flux assay in GnRHR-HEK293 cells (AID 1920063). Note: nearly all actives have a fitted effect of over 35% in size. Note: potency is the fitted concentration of half-maximal effect. Summed up: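 Calcium flux, agonist mode, human GnRHR stably integrated in HEK293; dye 1 h at 37 C before compound; Ex/Em=480/540 kinetic read, 3 min; 15 concentrations, triplicate.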
A general note: Calcium assays in cells follow changes in intracellular calcium, usually with a dye or a luminescent sensor.

Assay [4] is described as follows: G protein-coupled receptor (GPCR) small molecule agonists, calcium flux assay: HEK293 wild type cell line counter screen (AID 1920065). In a few lines:
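Non-specific calcium responders were flagged by adding DMSO-dissolved compounds to dye-loaded cells and reading 480/540 nm fluorescence each second for 3 min; ATP served as positive control.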

A short description of assay [5]: p53 small molecule agonists, cell-based qHTS assay with human liver microsomes (AID 1963577).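 Note: p53 response element beta-lactamase reporter cells with liver microsomes plus NADPH.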 Summed up: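 With metabolic activation: human liver microsomes (0.5 mg/mL final) plus NADPH (0.5 mg/mL final) added alongside compounds to p53RE-bla cells; 16 h 37 C exposure; beta-lactamase read by LiveBLAzer fluorescence.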
On the technique in general: Quantitative high-throughput screening tests each substance at several concentrations.

Assay [6] is described as follows: p53 small molecule agonists, cell-based qHTS assay with rat liver microsomes (AID 1963578). Summed up: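 Metabolic activation by rat liver microsomes and NADPH, each 0.5 mg/mL final, added right after compounds to p53RE-bla reporter cells (4,000/well, plated 5 h earlier). 16 h at 37 C, then LiveBLAzer substrate for 2 h at room temperature in the dark; fluorescence read-out.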

A short description of assay [7]: p53 small molecule agonists, cell-based qHTS assay with human liver microsomes: qHTS cell viability counter screen (AID 1963579). Note: nearly all actives have a fitted effect of over 45% in size. Summed up:
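Metabolic activation used human liver microsomes and NADPH, both 0.5 mg/mL final, over 16 hours at 37 C on p53RE-bla cells (4,000/well). Cytotoxicity measured by CellTiter-Glo luminescence, 30 min at room temperature.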

A short description of assay [8]: p53 small molecule agonists, cell-based qHTS assay with rat liver microsomes: qHTS cell viability counter screen (AID 1963580). Note: nearly all actives have a fitted effect of over 45% in size. Summed up:
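Cytotoxicity counter screen: intracellular ATP measured by CellTiter-Glo luminescence in the same wells as the beta-lactamase reporter read, on HCT-116 p53RE-bla cells exposed 16 h at 37 C to compounds with rat liver microsomes and NADPH, each 0.5 mg/mL final.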

A short description of assay [9]: p53 small molecule agonists, cell-based qHTS assay: qHTS cell viability counter screen (AID 1963581). Note: nearly all actives have a fitted effect of over 45% in size. Summed up: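 Multiplexed with the reporter read, a CellTiter-Glo step (30 min, room temperature) gauges ATP-based viability of HCT-116 p53RE-bla cells after 16 h compound incubation at 37 C.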
The nature of assay [10]: p53 small molecule agonists, cell-based qHTS assay (AID 1963582; active = well fitted activation curve with a large enough effect in the signal ratio in the repeat runs, not every such curve was filed as active; the % refers to the signal ratio). In a few lines:
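Beta-lactamase reporter cells (p53RE-bla) treated with compounds for 16 h at 37 C; FRET substrate, 2 h, room temperature; fluorescence intensity.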

For assay [11], the target named is 5-hydroxytryptamine receptor 2A (Homo sapiens) (UniProt P28223). The assay can be described thus: 5-hydroxytryptamine receptor 2A (HTR2A) small molecule antagonists, cell-based qHTS assay (AID 1963586). Note: nearly all actives have a fitted effect of over 45% in size. Summed up: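 CHO cells stably expressing human HTR2A were plated for 18 h at 37 C, then loaded with calcium dye for 1 h. Compounds were preincubated 5 min at room temperature before DOI (4 nM solution) was added. Kinetic fluorescence was read for 3 min.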

For assay [12] the target is unchanged. The assay can be described thus: 5-hydroxytryptamine receptor 2A (HTR2A) small molecule agonists, cell-based qHTS assay (AID 1963587). Note: nearly all actives have a fitted effect of over 30% in size. Note: potency is the fitted concentration of half-maximal effect. In a few lines: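 CHO cells stably expressing human HTR2A, plated 18 h, loaded with calcium dye 1 h at 37 C. Agonist mode: compounds added and intracellular calcium fluorescence recorded kinetically for 2 min at 1 sec intervals.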

Assay [13] deals with Muscarinic acetylcholine receptor M1 (Homo sapiens) (UniProt P11229). The assay can be described thus: Cholinergic receptor muscarinic 1 (CHRM1) small molecule antagonists, cell-based qHTS assay (AID 1963588). Note: nearly all actives have a fitted effect of over 40% in size. In a few lines:
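Compounds were tested at 15 concentrations in three independent runs. Dye-loaded CHRM1-CHO cells were exposed 5 min at room temperature before stimulation by acetylcholine added at 50nM. Intracellular calcium was read kinetically on FDSS for 3 min.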

Assay [14] is described as follows: cAMP Responsive Elements (CRE) small molecule agonists, cell-based qHTS assay (AID 1963590). In a few lines:
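Quantitative HTS for CRE agonists: HEK 293T CRE-bla cells, overnight plating, 3 h compound incubation at 37 C/5% CO2, then 2 h room-temperature LiveBLAzer B/G FRET substrate loading.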

The nature of assay [15]: cAMP Responsive Elements (CRE) small molecule antagonists, cell-based qHTS assay (AID 1963591; active = well fitted inhibition curve with a large enough effect in the signal ratio in the repeat runs, not every such curve was filed as active; the % refers to the signal ratio). In a few lines:
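Fluorescence intensity from cleaved LiveBLAzer B/G substrate (2 h, room temperature) quantified CRE-bla activity in HEK 293T cells exposed 3 h to compound with 0.25 uM final NKH477.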

The target in assay [16] is Beta-2 adrenergic receptor (Homo sapiens) (UniProt P07550). The assay is described as follows: Adrenergic beta2 receptor (ADRB2) small molecule antagonists, cell-based qHTS assay (AID 1963592). Note: series mostly up to about 92 µM; nearly all actives have a fitted effect of over 50% in size. Summed up:
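Assay format: CHO-ADRB2 cells, 18-20hr seeding at 37C/5% CO2, then compound plus 1nM isoproterenol agonist mix for 0.5hr RT. Homogeneous time-resolved fluorescence cAMP detection after 1hr, expressed as 665/615 nm ratio.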

For assay [17], the target named is D(2) dopamine receptor (Homo sapiens) (UniProt P14416). The assay is described as follows: Dopamine D2 receptor (DRD2) small molecule agonists, cell-based qHTS assay (AID 1963594). Note: nearly all actives have a fitted effect of over 35% in size. Summed up: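 HEK293 cells stably expressing human DRD2, pre-treated with PDE inhibitor Ro20-1724 (0.1 mM final) and compound 10 min at room temperature, then stimulated with NKH477 (200nM […]) for 30 min. cAMP read by HTRF (665/620 nm).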

Assay [18] has the same target. The assay is described as follows: Dopamine D2 receptor (DRD2) small molecule antagonists, cell-based qHTS assay (AID 1963595; active = well fitted inhibition curve with a large enough effect in the signal ratio in the repeat runs, with a control signal flat; the % refers to the signal ratio). In a few lines: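 Readout: HTRF cAMP, cAMP-d2 competing with cellular cAMP for anti-cAMP cryptate, read after 1 h. Cells: DRD2-HEK293. Conditions: 0.1 mM Ro20-1724, 12 nM quinpirole, 200 nM NKH477, 30 min RT.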
Assay [19] concerns the target Muscarinic acetylcholine receptor M1 (Homo sapiens) (UniProt P11229). The assay is described as follows: Cholinergic receptor muscarinic 1 (CHRM1) small molecule agonists, cell-based qHTS assay (AID 1963589). Note: nearly all actives have a fitted effect of over 35% in size. Note: potency is the fitted concentration of half-maximal effect. Summed up:
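qHTS, 15-point titration, 3 independent runs: compounds pin-transferred onto dye-loaded CHRM1-CHO cells (human M1), calcium fluorescence followed every second to detect agonism.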

Assay [20] addresses Beta-2 adrenergic receptor (Homo sapiens) (UniProt P07550). The assay is described as follows: Adrenergic beta2 receptor (ADRB2) small molecule agonists, cell-based qHTS assay (AID 1963593).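 Note: CHO cells stably overexpressing human ADRB2.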 In a few lines:
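CHO cells stably over-expressing ADRB2 were plated overnight at 37C, then dosed with compounds plus a stimulation mix containing 100uM IBMX and 25uM Ro-20-1724 for 0.5hr at room temperature. cAMP was measured by HTRF competition, 1hr.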

Gonadotropin-releasing hormone receptor (Homo sapiens), sequence (P30968 whole entry, looked up): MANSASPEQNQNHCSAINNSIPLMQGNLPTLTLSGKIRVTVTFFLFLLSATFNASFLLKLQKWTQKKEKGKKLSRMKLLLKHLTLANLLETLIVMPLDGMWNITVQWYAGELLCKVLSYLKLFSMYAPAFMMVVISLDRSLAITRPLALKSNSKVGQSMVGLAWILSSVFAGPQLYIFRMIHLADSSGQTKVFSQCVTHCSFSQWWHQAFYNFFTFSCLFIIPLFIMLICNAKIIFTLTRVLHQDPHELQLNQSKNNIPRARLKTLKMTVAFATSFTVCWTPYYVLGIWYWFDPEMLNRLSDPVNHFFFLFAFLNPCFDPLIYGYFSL
5-hydroxytryptamine receptor 2A (Homo sapiens), sequence (P28223 whole entry, looked up): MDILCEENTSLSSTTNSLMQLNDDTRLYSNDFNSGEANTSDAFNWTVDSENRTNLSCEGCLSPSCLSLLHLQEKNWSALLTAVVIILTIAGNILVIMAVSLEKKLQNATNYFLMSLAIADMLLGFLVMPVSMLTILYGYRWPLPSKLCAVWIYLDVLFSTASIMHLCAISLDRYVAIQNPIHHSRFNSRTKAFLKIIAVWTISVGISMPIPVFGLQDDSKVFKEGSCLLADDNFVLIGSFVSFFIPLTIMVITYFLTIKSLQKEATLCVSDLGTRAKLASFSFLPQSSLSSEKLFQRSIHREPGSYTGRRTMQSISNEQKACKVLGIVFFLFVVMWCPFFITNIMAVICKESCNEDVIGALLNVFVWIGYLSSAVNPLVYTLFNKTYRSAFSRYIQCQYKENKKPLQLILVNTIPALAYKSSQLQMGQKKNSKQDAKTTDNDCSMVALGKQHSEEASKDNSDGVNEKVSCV
D(2) dopamine receptor (Homo sapiens), sequence (P14416 whole entry, looked up): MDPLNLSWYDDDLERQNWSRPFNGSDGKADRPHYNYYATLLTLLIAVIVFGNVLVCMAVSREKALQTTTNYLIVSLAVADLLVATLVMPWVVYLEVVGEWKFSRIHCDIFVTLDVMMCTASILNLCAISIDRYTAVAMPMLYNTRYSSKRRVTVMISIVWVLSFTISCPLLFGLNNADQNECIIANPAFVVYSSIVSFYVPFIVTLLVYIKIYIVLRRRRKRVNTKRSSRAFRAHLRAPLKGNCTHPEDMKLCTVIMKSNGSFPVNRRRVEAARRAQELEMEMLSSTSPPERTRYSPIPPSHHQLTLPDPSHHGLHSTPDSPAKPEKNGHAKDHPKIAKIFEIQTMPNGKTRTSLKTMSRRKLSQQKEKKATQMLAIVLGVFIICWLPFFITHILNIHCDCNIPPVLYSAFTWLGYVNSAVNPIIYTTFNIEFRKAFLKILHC
Muscarinic acetylcholine receptor M1 (Homo sapiens), sequence (P11229 whole entry, looked up): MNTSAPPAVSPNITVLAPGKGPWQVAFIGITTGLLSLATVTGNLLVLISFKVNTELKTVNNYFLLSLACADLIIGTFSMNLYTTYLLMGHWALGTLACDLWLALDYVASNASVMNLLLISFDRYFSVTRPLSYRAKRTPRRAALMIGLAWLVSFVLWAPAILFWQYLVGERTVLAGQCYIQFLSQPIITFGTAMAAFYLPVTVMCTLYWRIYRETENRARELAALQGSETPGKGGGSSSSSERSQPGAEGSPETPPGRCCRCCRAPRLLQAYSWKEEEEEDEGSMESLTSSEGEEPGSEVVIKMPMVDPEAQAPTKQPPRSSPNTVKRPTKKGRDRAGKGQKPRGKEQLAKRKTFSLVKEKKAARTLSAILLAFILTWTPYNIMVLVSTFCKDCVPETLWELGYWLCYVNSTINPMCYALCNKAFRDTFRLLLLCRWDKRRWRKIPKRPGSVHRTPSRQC
Beta-2 adrenergic receptor (Homo sapiens), sequence (P07550 whole entry, looked up): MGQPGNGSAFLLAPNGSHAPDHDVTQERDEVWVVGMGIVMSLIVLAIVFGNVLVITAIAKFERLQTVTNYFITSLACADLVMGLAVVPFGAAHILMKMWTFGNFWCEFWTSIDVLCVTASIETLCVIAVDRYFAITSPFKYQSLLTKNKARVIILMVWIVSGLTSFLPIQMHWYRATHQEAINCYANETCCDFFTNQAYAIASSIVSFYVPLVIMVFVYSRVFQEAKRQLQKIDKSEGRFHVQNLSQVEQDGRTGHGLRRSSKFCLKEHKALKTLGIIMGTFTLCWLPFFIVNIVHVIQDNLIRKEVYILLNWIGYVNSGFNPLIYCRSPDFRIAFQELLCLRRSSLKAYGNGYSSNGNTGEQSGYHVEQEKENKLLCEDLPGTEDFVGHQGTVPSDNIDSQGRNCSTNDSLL

In the case of `CC[C@H](C)[C@H](N)C(=O)O`, the Potency entry in assay [1], in assay [2], in assay [3], in assay [4], in [5] and in assay [6] was “inactive” throughout. The Potency result in assay [7], in assay [8], in assay [9], in assay [10], in assay [11] and in assay [12] was “inactive” each time. The Potency entry in assay [13], in assay [14], in assay [15], in assay [16], in [17] and in assay [18] was “inactive” throughout.
For `C1CCSC1`, the Potency entry in assay [1], in assay [2], in assay [3], in assay [4], in [5] and in assay [6] was “inactive” throughout. Besides, the Potency result in [7], in [8], in [9], in [10], in assay [11] and in assay [12] was “inactive” throughout. In addition, the Potency entry in assay [13], in assay [19], in [14], in assay [15], in assay [16] and in [20] was “inactive” each time. For the same compound, the Potency result in assay [17] and in assay [18] was “inactive” throughout.
As to `CC(=O)C1(C)CC2=C(CCCC2(C)C)CC1C` (stereo unspecified), the Potency entry in [1], in assay [2], in assay [3], in assay [6], in assay [7] and in [9] was “inactive” in each case. Also, the Potency result in assay [10], in assay [11], in assay [12], in assay [13], in assay [19] and in assay [14] was “inactive” in each case. The Potency result in [15], in assay [16], in assay [20] and in [17] was “inactive” each time.
As to `Cc1nc(C)c(C)nc1C`, the Potency entry in assay [1], in assay [2], in assay [3], in assay [4], in assay [5] and in assay [6] was “inactive” throughout. Also, the Potency result in assay [7], in assay [8], in assay [9], in assay [10], in assay [11] and in assay [12] was “inactive” throughout. The Potency entry in assay [13], in assay [19], in assay [14], in [15], in [16] and in assay [20] was “inactive” in each case. The Potency result in assay [17] and in [18] was “inactive” throughout.
For `CC1=CCC(C(C)C)=CC1`, the Potency result in [1], in assay [2], in assay [3], in assay [6], in [7] and in [8] was “inactive” throughout. Besides, the Potency result in [9], in [10], in assay [11], in assay [12], in assay [13] and in assay [19] was “inactive” throughout. Moreover, the Potency entry in assay [14], in [15], in assay [16], in [17] and in [18] was “inactive” in each case.
In the case of `O=C1OC2(c3cc(Br)c(O)c(Br)c3Oc3c2cc(Br)c(O)c3Br)c2c(Cl)c(Cl)c(Cl)c(Cl)c21`, the Potency in assay [1] was 4.86 µM (active) and 18.6 µM (active); in assay [3] it was 39 µM (active) and 23.6 µM (active); in [12], 17.4 µM (active) and 33.4 µM (active); in [19], 49.1 µM (active) and 33.4 µM (active). In addition, the Potency result in [2], in assay [7], in [8], in assay [9], in assay [11] and in [13] was “inactive” each time. For the same compound, the Potency result in assay [14], in assay [16], in [20], in assay [17] and in assay [18] was “inactive” throughout.
With `Cn1cnc2c(F)c(Nc3ccc(Br)cc3Cl)c(C(=O)NOCCO)cc21`, the Potency entry in [1], in assay [2], in [3], in [4], in assay [5] and in assay [6] was “inactive” each time. For the same compound, the Potency result in assay [7], in [8], in [9], in [10], in [11] and in assay [12] was “inactive” in each case. Besides, the Potency result in assay [13], in [19], in assay [14], in assay [15], in assay [16] and in assay [20] was “inactive” throughout. Moreover, the Potency entry in assay [17] and in assay [18] was “inactive” each time.
